# According to article PMC11062922 (Nature Chemical Biology, 2023):
# Like-named read-outs stand apart in the source and are kept apart here.
# Tested on: NUAK1
# Conditions: read-out: apparent Kd, n = 1
substance,measurement,setting,value
Lestaurtinib,potency estimated from few doses,"compound concentrations:100 nM and 1000 nM (sheet 'Lestaurtinib' of Supplementary Table 1),run:Lestaurtinib_02422_R1,Plate:MR006",69.5 nM
same,potency estimated from few doses,"compound concentrations:100 nM and 1000 nM (sheet 'Lestaurtinib' of Supplementary Table 1),run:Lestaurtinib_02437_R1,Plate:MR007",89.8 nM
same,potency estimated from few doses,"compound concentrations:100 nM and 1000 nM (sheet 'Lestaurtinib' of Supplementary Table 1),run:Lestaurtinib_02437_R2,Plate:MR007",113 nM
same,potency estimated from few doses,"compound concentrations:100 nM and 1000 nM (sheet 'Lestaurtinib' of Supplementary Table 1),run:Lestaurtinib_02438_R1,Plate:MR008",94.3 nM
same,potency estimated from few doses,"compound concentrations:100 nM and 1000 nM (sheet 'Lestaurtinib' of Supplementary Table 1),run:Lestaurtinib_02438_R2,Plate:MR008",82.5 nM
same,potency estimated from few doses,"compound concentrations:100 nM and 1000 nM (sheet 'Lestaurtinib' of Supplementary Table 1),run:Lestaurtinib_02443_R2,Plate:MR009",163 nM
same,potency estimated from few doses,"compound concentrations:100 nM and 1000 nM (sheet 'Lestaurtinib' of Supplementary Table 1),run:Lestaurtinib_02473_R1,Plate:MR010",93 nM
same,potency estimated from few doses,"compound concentrations:100 nM and 1000 nM (sheet 'Lestaurtinib' of Supplementary Table 1),run:Lestaurtinib_02473_R2,Plate:MR010",56.8 nM
same,potency estimated from few doses,"compound concentrations:100 nM and 1000 nM (sheet 'Lestaurtinib' of Supplementary Table 1),run:Lestaurtinib_02482_R1,Plate:MR011",115 nM
same,potency estimated from few doses,"compound concentrations:100 nM and 1000 nM (sheet 'Lestaurtinib' of Supplementary Table 1),run:Lestaurtinib_02482_R2,Plate:MR011",74.4 nM
same,potency estimated from few doses,"compound concentrations:100 nM and 1000 nM (sheet 'Lestaurtinib' of Supplementary Table 1),run:Lestaurtinib_02482_R3,Plate:MR011",87.3 nM
same,potency estimated from few doses,"compound concentrations:100 nM and 1000 nM (sheet 'Lestaurtinib' of Supplementary Table 1),run:Lestaurtinib_02487_R1,Plate:MR012",60.4 nM
same,potency estimated from few doses,"compound concentrations:100 nM and 1000 nM (sheet 'Lestaurtinib' of Supplementary Table 1),run:Lestaurtinib_02487_R2,Plate:MR012",99.7 nM
same,potency estimated from few doses,"compound concentrations:100 nM and 1000 nM (sheet 'Lestaurtinib' of Supplementary Table 1),run:Lestaurtinib_02496_R2,Plate:MR013",81.1 nM
same,potency estimated from few doses,"compound concentrations:100 nM and 1000 nM (sheet 'Lestaurtinib' of Supplementary Table 1),run:Lestaurtinib_02566_R2,Plate:MR014",73 nM
same,potency estimated from few doses,"compound concentrations:100 nM and 1000 nM (sheet 'Lestaurtinib' of Supplementary Table 1),run:Lestaurtinib_02566_R3,Plate:MR014",85.3 nM
same,potency estimated from few doses,"compound concentrations:100 nM and 1000 nM (sheet 'Lestaurtinib' of Supplementary Table 1),run:Lestaurtinib_02572_R2,Plate:MR015",17.9 nM
same,potency estimated from few doses,"compound concentrations:100 nM and 1000 nM (sheet 'Lestaurtinib' of Supplementary Table 1),run:Lestaurtinib_02572_R3,Plate:MR015",42.5 nM
same,potency estimated from few doses,"compound concentrations:100 nM and 1000 nM (sheet 'Lestaurtinib' of Supplementary Table 1),run:Lestaurtinib_02577_R2,Plate:MR016",113 nM
same,potency estimated from few doses,"compound concentrations:100 nM and 1000 nM (sheet 'Lestaurtinib' of Supplementary Table 1),run:Lestaurtinib_02577_R3,Plate:MR016",73.6 nM
same,potency estimated from few doses,"compound concentrations:100 nM and 1000 nM (sheet 'Lestaurtinib' of Supplementary Table 1),run:Lestaurtinib_02584_R1,Plate:MR017",89.4 nM
same,potency estimated from few doses,"compound concentrations:100 nM and 1000 nM (sheet 'Lestaurtinib' of Supplementary Table 1),run:Lestaurtinib_02584_R2,Plate:MR017",66.9 nM
same,potency estimated from few doses,"compound concentrations:100 nM and 1000 nM (sheet 'Lestaurtinib' of Supplementary Table 1),run:Lestaurtinib_02584_R3,Plate:MR017",134 nM
same,potency estimated from few doses,"compound concentrations:100 nM and 1000 nM (sheet 'Lestaurtinib' of Supplementary Table 1),run:Lestaurtinib_02601_R1,Plate:MR018",142 nM
same,potency estimated from few doses,"compound concentrations:100 nM and 1000 nM (sheet 'Lestaurtinib' of Supplementary Table 1),run:Lestaurtinib_02606_R1,Plate:MR019",39.7 nM
same,potency estimated from few doses,"compound concentrations:100 nM and 1000 nM (sheet 'Lestaurtinib' of Supplementary Table 1),run:Lestaurtinib_02606_R2,Plate:MR019",58 nM
same,potency estimated from few doses,"compound concentrations:100 nM and 1000 nM (sheet 'Lestaurtinib' of Supplementary Table 1),run:Lestaurtinib_02606_R3,Plate:MR019",92 nM
same,potency estimated from few doses,"compound concentrations:100 nM and 1000 nM (sheet 'Lestaurtinib' of Supplementary Table 1),run:Lestaurtinib_02624_R2,Plate:MR020",82.2 nM
same,potency estimated from few doses,"compound concentrations:100 nM and 1000 nM (sheet 'Lestaurtinib' of Supplementary Table 1),run:Lestaurtinib_02624_R3,Plate:MR020",96.7 nM
same,potency estimated from few doses,"compound concentrations:100 nM and 1000 nM (sheet 'Lestaurtinib' of Supplementary Table 1),run:Lestaurtinib_02724_R1,Plate:MR021",59.7 nM
same,potency estimated from few doses,"compound concentrations:100 nM and 1000 nM (sheet 'Lestaurtinib' of Supplementary Table 1),run:Lestaurtinib_02741_R1,Plate:MR023",165 nM
same,potency estimated from few doses,"compound concentrations:100 nM and 1000 nM (sheet 'Lestaurtinib' of Supplementary Table 1),run:Lestaurtinib_02741_R3,Plate:MR023",43.7 nM
same,potency estimated from few doses,"compound concentrations:100 nM and 1000 nM (sheet 'Lestaurtinib' of Supplementary Table 1),run:Lestaurtinib_02748_R1,Plate:MR024",52.3 nM
same,potency estimated from few doses,"compound concentrations:100 nM and 1000 nM (sheet 'Lestaurtinib' of Supplementary Table 1),run:Lestaurtinib_02748_R2,Plate:MR024",40.2 nM
same,potency estimated from few doses,"compound concentrations:100 nM and 1000 nM (sheet 'Lestaurtinib' of Supplementary Table 1),run:Lestaurtinib_02752_R1,Plate:MR025",56.1 nM
same,potency estimated from few doses,"compound concentrations:100 nM and 1000 nM (sheet 'Lestaurtinib' of Supplementary Table 1),run:Lestaurtinib_02752_R3,Plate:MR025",64.1 nM
